The source of these data is PubChem BioAssay (NCATS).

The structures appear in SMILES notation. Records with an inconclusive call do not appear. Unmarked numbers belong to inactive results. The source made the active and inactive calls. The call rests on the fitted dose curve; in most records, active means well fitted curve in the direction sought with a large enough effect; inconclusive means small, poorly fitted or top-dose-only effect, or another doubt; inactive means no such curve, though single readings can be large; an effect the other way counts as inactive or inconclusive.

Test [1] addresses Cellular tumor antigen p53 (Homo sapiens) (UniProt P04637). Kind of test: Primary qHTS for small molecule compounds that upregulate eGFP-tagged delta133p53alpha (in N-terminal) cells. (AID 2060322). Further: nearly all actives have a fitted effect of over 75% in size. Further: potency means the concentration at half of the fitted maximal effect.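 On activation: series mostly up to about 56 µM; 0% = DMSO vehicle and 100% = reference activator.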 To be noted: NCI-H358 eGFP-delta133p53alpha fluorescence, 24 h; activation: hits give high values. In a few lines: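 NCI-H358 cells pre-induced 24 h with 10 ng/ml doxycycline to express N-terminal eGFP-delta133p53alpha, then dosed 24 h at 37C without doxycycline; fixed, Hoechst-stained, GFP intensity by laser scanning cytometry, normalized to DMSO (0%) and 57.5 uM 5-azacytidine (100%).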
For orientation: Quantitative high-throughput screening tests each substance at several concentrations.

Test [2] has as its target Aldehyde dehydrogenase, mitochondrial (Homo sapiens) (UniProt P05091). Kind of test: qHTS for Inhibitors of the Aldehyde Dehydrogenase Family (ALDH2) Primary screen (AID 2061308).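 Further: plate controls were vehicle for no effect and reference inhibitor for full effect; nearly all actives have a fitted effect of over 55% in size.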
Test [3] has as its target Retinaldehyde dehydrogenase 3 (Homo sapiens) (UniProt P47895). Description: qHTS for Inhibitors of the Aldehyde Dehydrogenase Family (ALDH1A3) Primary screen (AID 2061315).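 Further: plate controls were DMSO vehicle for no effect and reference inhibitor for full effect.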

Sequence of Cellular tumor antigen p53 (Homo sapiens) (P04637 whole entry, looked up): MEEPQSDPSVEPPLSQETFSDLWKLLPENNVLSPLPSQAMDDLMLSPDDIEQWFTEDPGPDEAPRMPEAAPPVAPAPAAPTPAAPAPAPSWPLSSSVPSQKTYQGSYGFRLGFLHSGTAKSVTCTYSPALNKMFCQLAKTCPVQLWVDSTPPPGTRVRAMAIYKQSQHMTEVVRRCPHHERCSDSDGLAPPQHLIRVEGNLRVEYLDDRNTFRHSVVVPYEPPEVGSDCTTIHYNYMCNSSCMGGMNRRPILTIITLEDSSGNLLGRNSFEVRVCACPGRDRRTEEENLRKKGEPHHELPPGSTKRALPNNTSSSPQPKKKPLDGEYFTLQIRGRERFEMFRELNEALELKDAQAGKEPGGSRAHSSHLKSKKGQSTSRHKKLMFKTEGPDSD

As to `C/C=C/C=C/C(O)=C1/C(=O)[C@]2(C)C(=O)[C@@](C)(O)[C@H]1[C@H]([C@@]1(C)OC(=O)C(C)=C1O)[C@H]2C(=O)CC/C=C/C`, the activation in test [1] was -10.7%. For the same compound, the Potency result in test [2] and in test [3] was “inactive” each time.

Regarding `CC(O)(C(=O)O)C1CCC2(C)C1CCC1(C)C2CCC2C3(C)CCC(O)C(C)(COC4OC(CO)C(O)C(O)C4O)C3CCC21C` (centres undefined), in test [1], the activation is 1.53%. Besides, the Potency result in test [2] and in test [3] was “inactive” in each case.

Consider `CC12CCC3c4ccc(O)cc4CCC3C1CC(OC1OC(C(=O)O)C(O)C(O)C1O)C2O` (centres undefined), for which, in test [1], the activation was -10.3%. Also, the Potency entry in test [2] and in test [3] was “inactive” throughout.

Consider `CC(C)CC1(C(=O)OCc2ccc(O[C@@H]3O[C@H](CO)[C@@H](O)[C@H](O)[C@H]3O)cc2)CC(=O)OC(C(=O)O)CC(=O)OCC2OC(O1)C(OC(=O)/C=C/c1ccc(O)cc1)C(O)C2O` (some centres undefined), for which the activation in test [1] is 3.05%. For the same compound, the Potency entry in test [2] and in test [3] was “inactive” each time.

Consider `C[C@@H]1CC2OC(=O)C3=C2C(CCC3O)[C@@]12C[C@@H](c1ccoc1)OC2=O` (some centres undefined), for which the activation in test [1] is -8.4%. Also, the Potency entry in test [2] and in test [3] was “inactive” throughout.

Consider `Nc1ncnc2c([C@@H]3N[C@H](CO)[C@@H](O)[C@H]3O)c[nH]c12`, for which, in test [1], the activation is -8.93%. For the same compound, the Potency result in test [2] and in test [3] was “inactive” throughout.

Take `COc1ccc2c3ccnc4ccc(=O)n(c2c1)c43`: the activation in test [1] is 17%. Further, the Potency entry in test [2] and in test [3] was “inactive” in each case.

Consider `C[C@@H]1C/C=C/C=C\C=C\C=C\[C@H](O[C@@H]2O[C@H](C)[C@@H](O)[C@H](N)[C@@H]2O)C[C@@H]2O[C@](O)(C[C@@H](O)C[C@H]3O[C@@H]3/C=C/C(=O)O1)C[C@H](O)[C@H]2C(=O)O`, for which the activation in test [1] is 13.7%. Also, the Potency entry in test [2] and in test [3] was “inactive” each time.

Regarding `COc1ccc(CN2CCN(CCCSc3cc(C(C)(C)C)c(O)c(C(C)(C)C)c3)CC2)c(OC)c1OC`, the activation in test [1] was 16.3%. In addition, the Potency result in test [2] and in test [3] was “inactive” in each case.

Consider `C/C=C(\C)C(=O)O[C@H]1C=CC(=O)O[C@H]1/C=C/[C@@H](O)[C@H](C)O`, for which the Potency in test [1] was 26.9 µM (active). The Potency result in test [2] and in test [3] was “inactive” each time.

For `COc1ccc(C2(O)c3ccccc3NC(=O)C2OC)cc1` (centres undefined), the activation in test [1] was -2.29%. Besides, the Potency entry in test [2] and in test [3] was “inactive” throughout.

Take `C[C@@H]1O[C@@H](OC[C@H]2O[C@@H](Oc3cc(O)cc4c3C(=O)C(O)(Cc3ccc(O)cc3)O4)[C@H](O)[C@@H](O)[C@@H]2O)[C@H](O)[C@H](O)[C@H]1O` (some centres undefined): the activation in test [1] is -11.5%. Further, the Potency entry in test [2] and in test [3] was “inactive” throughout.

Take `CC(C)(O)C1CC(=O)C2(C)C(CCC3(C)C(c4ccoc4)OC(=O)C4OC432)C12CCC(=O)OC2` (centres undefined): the activation in test [1] was -3.57%. Further, the Potency result in test [2] and in test [3] was “inactive” in each case.

For the compound `CC1(C)CC[C@]2(C(=O)O[C@@H]3O[C@H](CO)[C@@H](O)[C@H](O)[C@H]3O)CC[C@]3(C)C(=CCC4[C@@]5(C)CC[C@H](O[C@@H]6O[C@H](C(=O)O)[C@@H](O)[C@H](O)[C@H]6O)C(C)(C)C5CC[C@]43C)C2C1` (some centres undefined), in test [1], the activation is -0.893%. The Potency result in test [2] and in test [3] was “inactive” each time.

`C=CC(C)(CCC=C(C)C)O[C@@H]1O[C@H](CO)[C@@H](O)[C@H](O)[C@H]1O` (some centres undefined): the activation in test [1] is 3.57%. Besides, the Potency result in test [2] and in test [3] was “inactive” each time.

For the compound `C[C@@H]1C(=O)O[C@H](C)[C@H]1C[C@@H](O)[C@](C)(O)[C@H]1CC[C@@]2(O)C3=CC(=O)[C@@H]4C[C@@H](O)[C@@H](O)C[C@]4(C)C3CC[C@]12C` (some centres undefined), the activation in test [1] was -5.36%. Moreover, the Potency entry in test [2] and in test [3] was “inactive” each time.

Take `NC(=O)C1=CC2C3C=CC2C(OC3=O)O1` (centres undefined): the activation in test [1] is 27.5%. Further, the Potency result in test [2] and in test [3] was “inactive” in each case.

Regarding `C[C@@H]1O[C@@H](O[C@H]2[C@H](O[C@H]3CC[C@@]4(C)C(CC[C@]5(C)C4CC=C4C6CC(C)(C)CC[C@]6(C(=O)O[C@@H]6O[C@H](CO[C@@H]7O[C@H](CO)[C@@H](O[C@@H]8O[C@@H](C)[C@H](O)[C@@H](O)[C@H]8O)[C@H](O)[C@H]7O)[C@@H](O)[C@H](O)[C@H]6O)CC[C@]45C)[C@]3(C)CO)OC[C@H](O)[C@@H]2O)[C@H](O)[C@H](O)[C@H]1O` (some centres undefined), the activation in test [1] was 3.82%. Besides, the activity change, negative = inhibition in test [2] is 15.8% [at 11.2 µM]; in test [3], 17.4% [at 11.2 µM].

For the compound `C=C1CCCC2(C)CCC(C(C)(C)OC3OC(C)C(O)C(O)C3OC(=O)/C(C)=C\C)CC12` (centres undefined), the activation in test [1] was -19.8%. Also, the Potency entry in test [2] and in test [3] was “inactive” throughout.

`CC(=O)NC1C(OC2CCC3(C)C(CCC4(C)C3CC=C3C5CC(C)(C)CCC5(C(=O)O)C(O)CC34C)C2(C)C)OC(CO)C(O)C1O` (centres undefined): the activation in test [1] was 1.53%. For the same compound, the Potency entry in test [2] and in test [3] was “inactive” each time.

As for `C[C@@H]1O[C@@H](O[C@H]2[C@H](O[C@H]3[C@H](O)[C@@H](C(=O)O)O[C@@H](O[C@H]4CC[C@@]5(C)C(CC[C@]6(C)C5CC[C@]57OC[C@@]8(CCC(C)(C)CC85)[C@H](O)C[C@]76C)C4(C)C)[C@@H]3O[C@@H]3O[C@H](CO)[C@@H](O[C@@H]4OC[C@@H](O)[C@H](O)[C@H]4O)[C@H](O)[C@H]3O)O[C@H](CO)[C@H](O)[C@@H]2O)[C@H](O)[C@H](O)[C@H]1O` (some centres undefined), the activation in test [1] is -6.87%. In addition, the activity change, negative = inhibition in test [2] is 5.88% [at 11.2 µM]; in test [3] it was -5.39% [at 11.2 µM].

With `CC(=O)OC1C(O)CC2(C)C(CCC3(C)C2CC=C2C4C5(CCC(CO[C@@H]6O[C@H](CO)[C@@H](O)[C@H](O)[C@H]6O)(OC5=O)C4(C)O)C(O)CC23C)C1(C)C` (some centres undefined), in test [1], the activation was -11.5%. Further, the Potency result in test [2] and in test [3] was “inactive” throughout.

On to `CC1(C)CC[C@]2(C(=O)O[C@@H]3O[C@H](CO)[C@@H](O)[C@H](O)[C@H]3O)CC[C@]3(C)C(=CCC4[C@@]5(C)CC[C@H](O[C@@H]6O[C@H](C(=O)O)[C@@H](O)[C@H](O[C@@H]7O[C@H](CO)[C@H](O)[C@H](O)[C@H]7O)[C@H]6O)C(C)(C)C5CC[C@]43C)C2C1` (some centres undefined), for which, in test [1], the activation was -9.92%. For the same compound, the Potency entry in test [2] and in test [3] was “inactive” throughout.
